Measured values from PubChem BioAssay AID1729 (National Center for Advancing Translational Sciences (NCATS), 2009).
Inconclusive results are not listed. Active and inactive are the calls of the source. Calls come from the whole dose curve; as a rule, active = well fitted curve in the direction sought with a large enough effect; inconclusive = small, poorly fitted or top-dose-only effect, or effect the other way, or another doubt; inactive = no such curve, though single readings can be large or run the other way.

Molecular target: Epidermal growth factor receptor (Homo sapiens) (UniProt P00533)
Sequence (P00533 whole entry T790M, looked up): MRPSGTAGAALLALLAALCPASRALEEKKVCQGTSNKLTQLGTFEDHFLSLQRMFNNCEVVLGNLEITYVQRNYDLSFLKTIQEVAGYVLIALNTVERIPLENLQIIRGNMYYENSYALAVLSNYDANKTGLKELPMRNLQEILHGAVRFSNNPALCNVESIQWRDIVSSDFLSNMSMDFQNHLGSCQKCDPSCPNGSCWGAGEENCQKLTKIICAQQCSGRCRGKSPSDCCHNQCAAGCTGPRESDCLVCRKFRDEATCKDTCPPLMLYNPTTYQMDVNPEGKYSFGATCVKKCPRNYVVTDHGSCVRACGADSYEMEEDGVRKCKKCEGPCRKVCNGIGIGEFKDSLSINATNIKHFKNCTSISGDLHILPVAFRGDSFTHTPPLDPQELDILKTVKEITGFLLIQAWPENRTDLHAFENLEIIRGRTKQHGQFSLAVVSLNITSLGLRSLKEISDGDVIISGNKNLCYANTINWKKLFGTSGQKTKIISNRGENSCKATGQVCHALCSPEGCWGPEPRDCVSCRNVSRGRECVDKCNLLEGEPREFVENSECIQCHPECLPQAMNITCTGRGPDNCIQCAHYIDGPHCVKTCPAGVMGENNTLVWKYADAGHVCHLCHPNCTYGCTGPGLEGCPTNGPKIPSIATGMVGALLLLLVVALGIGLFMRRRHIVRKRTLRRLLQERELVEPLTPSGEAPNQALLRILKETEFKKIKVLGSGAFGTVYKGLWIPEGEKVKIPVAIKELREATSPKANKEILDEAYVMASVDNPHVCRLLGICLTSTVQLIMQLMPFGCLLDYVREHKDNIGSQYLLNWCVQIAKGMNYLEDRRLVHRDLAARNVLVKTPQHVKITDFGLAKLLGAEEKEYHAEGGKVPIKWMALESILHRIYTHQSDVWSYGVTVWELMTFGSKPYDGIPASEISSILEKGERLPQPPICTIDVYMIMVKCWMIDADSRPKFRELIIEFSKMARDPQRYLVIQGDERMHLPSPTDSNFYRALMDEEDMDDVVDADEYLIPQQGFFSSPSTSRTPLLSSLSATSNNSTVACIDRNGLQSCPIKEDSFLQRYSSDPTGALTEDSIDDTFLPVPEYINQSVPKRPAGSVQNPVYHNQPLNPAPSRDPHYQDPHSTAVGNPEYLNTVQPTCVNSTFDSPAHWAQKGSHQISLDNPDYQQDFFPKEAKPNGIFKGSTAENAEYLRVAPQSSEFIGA
Experiment: Assay for Inhibitors of the ERK Signaling Pathway using a Homogeneous Screening Assay: EGFR T790M Kinase Inhibition
From the text: qHTS Assay for Inhibitors of the ERK Signaling Pathway using a Homogeneous Screening Assay
NIH Chemical Genomics Center [NCGC]
NIH Molecular Libraries Screening Centers Network [MLSCN]
Assay Submitter (PI): Dr. Wei Zheng, NCGC/NIH
The Ras/extracellular-signal-regulated kinase (ERK) mitogen activated protein (MAP) kinase signaling pathway (ERK1/2 cascade) plays is a key role in transmitting signals from the cell surface to the nucleus (Nishida and Gotoh 1993; Chang and Karin, 2001). The cascade is initiated by the small G-protein Ras, which recruits Raf […], where activation occurs. Alternatively, this pathway can be activated by elevating intracellular cAMP.
Activation of the ERK pathway is essential in increased cell division and cell survival. Sustained and constitutive activation of the ERK pathway, however, has been linked to uncontrolled cell proliferation, increased cell survival, and tumor progression. Thus, the ERK has been as an attractive target for cancer chemotherapy in the past few years (Sebolt-Leopold and Herrera, 2004). […]
The HTRF kinase assay (components supplied as kit by Cisbio) was chosen for the EGFR and EGFR mutant enzyme assays that applied the time resolved fluorescence resonance energy transfer (TR-FRET) principle. […]

Structure (SMILES) | outcome
CCn1nc(-c2ccccc2)nc2c(=O)n(C)c(=O)nc1-2 | inactive
Cc1nc2c(=O)n(C)c(=O)nc-2n(C)n1 | inactive
